Sampled rows, rich in hits. Any-hit rate of the full collection: about 5.9%.
GALK inhibitor: inhibitors of human galactokinase; P51570; 0.007% of 270,000 active; AID 1868; Purified GALK, Kinase-Glo residual ATP luminescence; Potency, µM (series often up to 57.5 µM), inactives show top-dose activity change, negative = inhibition, hits mostly inhibitors; also: potency is read from the fitted curve at half-maximal effect
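GALK at 5 nM final was combined with compound, 35 uM ATP and 100 uM galactose in HEPES pH8.0 with MgCl2 and DTT. The reaction ran one hour at room temperature before luminescent ATP detection.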
RORg inh: blocks mouse ROR gamma transcriptional activity | P51450 | Drosophila S2 Gal4-RORgamma UAS-luciferase reporter, 20 h | Potency, µM (top dose mostly 53.6 µM), without a hit: at the highest dose activity change, negative = inhibition, actives largely listed as inhibitors | 5.4% of 310,000 active | AID 2551; also: potency is read from the fitted curve at half-maximal effect; nearly all actives have a fitted effect of over 60% in size
Target sequence (P51450 whole entry, looked up, the tested form may be a part): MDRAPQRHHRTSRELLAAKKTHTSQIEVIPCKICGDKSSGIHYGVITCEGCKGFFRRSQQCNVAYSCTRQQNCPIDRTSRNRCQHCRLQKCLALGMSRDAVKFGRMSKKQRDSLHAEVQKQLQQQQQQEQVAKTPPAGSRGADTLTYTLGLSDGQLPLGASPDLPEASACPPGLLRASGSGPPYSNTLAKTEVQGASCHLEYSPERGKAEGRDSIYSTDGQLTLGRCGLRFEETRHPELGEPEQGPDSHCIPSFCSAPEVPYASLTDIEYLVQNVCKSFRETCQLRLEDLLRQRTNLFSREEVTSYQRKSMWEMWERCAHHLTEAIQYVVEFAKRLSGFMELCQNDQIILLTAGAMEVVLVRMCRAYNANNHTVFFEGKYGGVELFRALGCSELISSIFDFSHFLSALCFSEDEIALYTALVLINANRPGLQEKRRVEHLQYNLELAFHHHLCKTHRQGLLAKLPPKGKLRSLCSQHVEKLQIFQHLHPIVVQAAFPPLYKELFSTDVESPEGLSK
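Luciferase reporter read in Schneider cells carrying Gal4-RORγ (mouse) and UAS-Photinus luciferase; cells given compound 1 h before 700 uM copper sulfate induction, then incubated 20 h at ambient temperature.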
TrxR1 substrate: is turned over as a substrate by rat TrxR1 | AID 588456 | Potency, µM (series often up to 114 µM), without a hit: top-dose activity change, negative = substrate turnover | O89049 | purified TrxR1 substrate turnover, NADPH consumption readout | 0.01% of 390,000 active; also: potency is read from the fitted curve at half-maximal effect; nearly all actives have a fitted effect of over 50% in size
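Rat TrxR1, dispensed at 90 nM, was prereduced with 400 uM NADPH (final) for 5 min at ~22 deg C, then incubated with compound 15 min before 400 uM selenite. A first-read NADPH fluorescence drop versus no-compound background flagged substrates.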
FBPA coupling cs: inhibits coupling enzyme system, counter-screen for aldolase hits; coupling enzyme system counterscreen, AmpLite Red fluorescence; activity change, negative = inhibition, % at 58.2 µM, hits read low; 0.67% of 290,000 active; AID 2472; in the data active = activity change below about -30%
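Final compound at 57.5 uM, incubated 10 min at RT with coupling enzyme reagent (glyceraldehyde-3-phosphate), then 20 min with substrate and AmpLite Red detection. Fluorescence read at 525/598 nm; tests interference with the coupling assay, not aldolase inhibition.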
Gal4-VP16 FLuc: Gal4-VP16 reporter inhibition counter-screen. 3.5% of 310,000 active. AID 2546. Drosophila S2 Gal4-VP16 UAS-luciferase, luminescence, 20 h. Potency, µM (series often up to 53.6 µM), inactives show at the highest dose activity, negative = inhibition, usual class: inhibitors;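 also: Gal4-VP16 expression switched on by copper sulfate through the metallothionein promoter; potency is read from the fitted curve at half-maximal effect; nearly all actives have a fitted effect of over 50% in size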
rTrxR1 inhibitor: inhibitors of rat thioredoxin reductase 1; Potency, µM (highest dose often 114 µM), for the others: at the top dose activity change, negative = inhibition, usual class: inhibitors; O89049; AID 588453; 1% of 390,000 active; recombinant rTrxR1, NADPH fluorescence consumption, selenite substrate; also: potency is read from the fitted curve at half-maximal effect; nearly all actives have a fitted effect of over 65% in size
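Rat TrxR1 (90 nM in the dispensed reagent) was pre-reduced with 400 uM NADPH for 5 min at room temperature, then incubated with compound for 15 min. After 400 uM selenite was added, NADPH fluorescence (Ex 340/Em 450 nm) was followed for 8 min.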
An asterisk follows results filed as active; ? = inconclusive; · = no result shown; [ ] = remark or other dose. Unless noted, calls follow the shape of the dose curve; as a rule, active = well fitted curve in the direction sought with a large enough effect; inconclusive = small, poorly fitted or top-dose-only effect, or another doubt; inactive = no such curve, though single readings can be large; an effect the other way counts as inactive or inconclusive. % is scaled to controls: 0 for no effect and ±100 for the full control effect.

SMILES	GALK inhibitor	RORg inh	TrxR1 substrate	FBPA coupling cs	Gal4-VP16 FLuc	rTrxR1 inhibitor
Cc1nc2c(-c3ccc(F)cc3)cnn2c(N)c1-c1ccccc1	-6%	0.045µM*	31%	-7	?	31%
COc1ccccc1-c1nnc(NC(=O)CSc2nncn2C)s1	5%	8.9µM*	5%[57.1 µM]	1	?	22%[57.1 µM]
CCCn1c(=N)n(CC(=O)C(C)(C)C)c2ccccc21	3%	?	7%[57.1 µM]	-13	1%	11%[57.1 µM]
CCCCN1C(=O)C(=Nc2cccc3cnccc23)c2ccccc21	-3%	-19%	-6%	-19	12%	14%[57.1 µM]
O=C(N/N=C/C(Cl)=C/c1ccc([N+](=O)[O-])cc1)C(=O)Nc1ccc(C(=O)O)cc1	-2%	-3%	-11%	1	15%	?
COc1ccc(-n2c(Cn3nc(C(F)(F)F)cc3C)n[nH]c2=S)cc1	4%	?	2%	1	12%	?
O=C(Nc1ccccc1Br)N1CCC(CN2CCCC2)CC1	·	·	0%[57.1 µM]	·	·	17%[57.1 µM]
CC(C)(C)c1ccc(-n2ncc3c2CCCC3NC(=O)CCN2CCCCC2=O)cc1 (stereo not drawn)	1%	?	1%	·	?	16%
O=C(N/N=C1/CCc2ccccc21)C1CC1	7%	8%	-6%	-1	4%	8%[57.1 µM]
O=[N+]([O-])c1ccc(NNC(=S)Nc2ccc(F)cc2)cc1	4%	?	-10%	0	11µM*	-19%
O=C(COC(=O)c1ccccc1Cl)NC(=O)NCc1ccccc1	3%	1%	6%	-5	-15%	14%
Cc1ccccc1C(=O)NNC(=O)/C=C\C(=O)O	-4%	3.5µM*	0%	-2	?	7.1µM*
CC(=O)n1cc(N(C(=O)CCl)c2ccccc2)c2ccccc21	4%	?	0%	2	?	0.63µM*
COc1cc(C2Nc3cccc4cccc(c34)N2)ccc1O	6%	?	12%[57.1 µM]	-7	-20%	-65%
C=C1c2ccccc2NC(=S)N1Cc1ccc2c(c1)OCO2	-2%	3.2µM*	8%[57.1 µM]	-2	?	32%[57.1 µM]
CC(C)(C)c1ccc(-c2csc(NNC3=NCCCCC3)n2)cc1	-2%	13µM*	-7%	-1	?	-8%
CCCCCCn1c(-c2cccs2)n[nH]c1=S	12%	2µM*	19%	0	?	-6%
COc1ccc(S(=O)(=O)N2CCN(Cc3cc(OC)c(O)c(OC)c3)CC2)cc1	-6%	·	-3%	0	·	?
Oc1ccc(Cl)cc1-c1cc(-c2ccco2)[nH]n1	1%	3.5µM*	-6%[57.1 µM]	-10	13µM*	-4%[57.1 µM]
CCOc1ccc(-c2nc(CSCC(=O)NCCCN3CCCC3=O)c(C)o2)cc1	9%	-29%	8%	3	-15%	2%
CCN(CC)c1ccc(NC(=O)Nc2cccc(C(C)=O)c2)cc1	-2%	7.9µM*	32%	-6	?	20%
CN(C)/C=N/C(=S)Nc1cc(Cl)cc(Cl)c1	0%	20%	7%[57.1 µM]	4	-1%[10 µM]	26%[57.1 µM]
COC(=O)CCCC1=CC2=C(c3ccccc3)C(=O)C(C)(OC(=O)C3CCCC3)C(=O)C2=CN1Cc1ccccc1 (stereo not drawn)	·	·	·	-3	·	·
CC(C)c1ccc(S(=O)(=O)/N=C2/C=CC(=O)c3ccccc32)cc1	1%	?	·	-53*	18µM*	·
Cc1ccc(Sc2cnn(-c3ccccc3)c(=O)c2Cl)cc1	-1%	0%	3%	3	0%	4%
SMILES	GALK inhibitor	RORg inh	TrxR1 substrate	FBPA coupling cs	Gal4-VP16 FLuc	rTrxR1 inhibitor
CCOC(=O)CSc1cc(C)c(C#N)c2nc3ccccc3n12	1%	-34%	9%[57.1 µM]	-6	3%	1.1µM*
Cc1[nH]n(-c2ccccc2)c(=O)c1N=Nc1cccc(S(=O)(=O)N2CCOCC2)c1	2%	7.9µM*	-4%	-2	?	3%
Cc1cc(C(=O)OC2CCOC2=O)c2ccccc2n1 (stereo not drawn)	-1%	-22%	15%	2	3%	16%
c1ccc(-c2nc(N3CCNCC3)nc3ccccc23)cc1	4%	-1%	31%	0	-2%	-19%
Cc1ccc(-n2cc(CN(C)Cc3nccn3C)c(-c3ccc(F)cc3)n2)cc1	3%	7.9µM*	5%[57.1 µM]	-1	?	7%[57.1 µM]
Cc1sc2ncnc(N3CCN(CCOc4ccc(Cl)cc4)CC3)c2c1C	4%	?	-2%	0	3.5µM*	10%
COc1ccccc1NCC(=O)N/N=C/c1c(O)ccc2ccccc12	0%	0.89µM*	6%	-4	2.8µM*	17%
O=C(NCCCN1CCOCC1)C(=O)N/N=C/c1c(Cl)cccc1Cl	0%	1%	9%[57.1 µM]	-1	-12%	12%[57.1 µM]
C=CC[n+]1ccc(/C=C2\C=Cc3cc(C)ccc3N2CC)c2ccccc21	10%	1.3µM*	-2%	-18	1.3µM*	12%
O=C1C2=C(c3ccccc31)[N+](=O)[C@@H]1CCCC[C@@H]1N2[O-]	3%	-25%	6%	-45*	4%	-1%
COc1nc(N(C)C)nc(N(C#N)S(=O)(=O)c2ccc(C)cc2)n1	4%	-11%	-13%	-2	3%	-19%
CN(C)C(=S)NC(=NCc1ccc([N+](=O)[O-])cc1)c1ccccc1	7%	20µM*	7%	-3	-21%	-1%
COc1ccc(S(=O)(=O)N2CCCN(CC(=O)Nc3ccc(OC)c(Cl)c3)CC2)cc1	-3%	?	5%	-5	-33%	50µM*
COCCCNc1ncnc2c1sc1nc(-c3ccco3)c3c(c12)CC(C)(C)OC3	·	21%	28%[57.1 µM]	0	4%	?
O=C(CSc1nc2ccccc2s1)NNC(=S)Nc1ccc(Br)cc1	-7%	0.89µM*	14%[11.4 µM]	·	?	-10%[11.4 µM]
Cc1cccc(N2C(=O)CC(Sc3nnc(C)s3)C2=O)c1 (stereo not drawn)	-2%	?	0%	-6	?	20µM*
O=C(Nc1ccccc1C(F)(F)F)N1CCN(c2ccc3nncn3n2)CC1	0%	-19%	5%	-1	-3%[0.365 µM]	3%
NS(=O)(=O)c1ccc(NC(=O)CCC2CCCCC2)cc1	-2%	19%	6%	-1	0%	18%
CC(/C=N/Nc1nc(C)cc(=O)[nH]1)=C\c1ccccc1	-1%	-2%	-4%	-2	?	-4%
CCOC(=O)c1c(C)[nH]c(C)c1C(=O)COC(=O)CCc1ccccc1	·	·	-14%	·	·	-1%
